Assay results from PubChem BioAssay AID485298 (National Center for Advancing Translational Sciences (NCATS), 2010).
Where “and” joins values, the source holds several entries; their conditions need not be identical. Equal entries are not always repeated. Among all 320,000 compounds or so, about 740 (0.23%) were called active. Another 2% or so got no clear call; they are omitted. The call rests on the fitted dose curve; in most records, active means well fitted activation curve with a large enough effect; inconclusive means small, poorly fitted or top-dose-only effect; inactive means no such curve, though single readings can be large or run the other way. For the sample, actives were picked, then their nearest neighbours and some compounds at random. Some compounds were tested as several samples or in several runs, with calls that do not always agree.

Experiment: qHTS Assay for Small Molecule Inhibitors of Mitochondrial Division or Activators of Mitochondrial Fusion; further: nearly all actives have a fitted effect of over 45% in size; on growth rescue (activation): % of control where 0% means no effect
Conditions: S. cerevisiae fusion-defective mutant growth rescue, CellTiterGlo 48 h; series mostly up to 46.1 µM; growth rescue (activation): at the top concentration
Source text: NIH Chemical Genomics Center [NCGC] NIH Molecular Libraries Probe Production centers Network [MLPCN] MLPCN Grant: MH081279-01 Assay Submitter (PI): Jodi M. Nunnari NCGC Assay Overview: The budding yeast S. cerevisiae is a powerful system to study mitochondrial fusion. Unlike other organisms, yeast cells without functional mitochondrial DNA (mtDNA) can be propagated and studied as long as they maintain a mitochondrial compartment and are provided with a fermentable carbon source. When mitochondrial fusion is blocked in yeast, mitochondrial tubules rapidly fragment and division continues unopposed. Under conditions where fusion is compromised in mammalian cells, nearly identical changes in mitochondrial structure have been observed. Thus, these findings indicate that steady state mitochondrial structure in cells is a characteristic and specific indicator of fusion activity. Mounting evidence has pointed to a connection between mitochondrial dynamics and apoptosis in mammalian cells. These studies indicate that in mammalian cells mitochondrial dynamics are more integrated into cellular processes than in yeast cells and have evolved not only to distribute the organelle but also to aid in the regulation of cellular homeostasis. Mitochondrial fusion proteins attenuate apoptosis by inhibiting the release of cytochrome c from mitochondria, in part by controlling cristae structures. Thus, small molecules that inhibit mitochondrial […] may promote apoptosis and potentially act as novel chemotherapeutics and stimulation of apoptosis has become an attractive target of anti-cancer therapies. To identify inhibitors of mitochondrial division, we exploit the growth phenotypes of mitochondrial fusion-defective mutants. The temperature sensitive fusion alleles, such as fzo1-1 and mgm1-5, cause mitochondrial membranes to fragment in cells under non-permissive conditions and cells lose mtDNA, and are unable to grow in the presence of non-fermentable carbon source glycerol. Inhibiting mitochondrial division rescues growth. We have developed and optimized a luminescence cell viability assay in 1536 well format for the identification of inhibitors in the yeast mitochondrial fusion-defective assay.
The yeast glycerol stocks where kindly supplied by the laboratory of Dr. Jodi Nunnari, University of California, Davis. All yeast glycerol stock solutions were stored in single use aliquots at -80C. The CellTiterGlo luminescence reagent, containing luciferase and luciferin, were purchased from Promega, and the reagents were stored according to manufacturer's instructions. The Buffer components for the YPEG yeast growth medium were purchased from Sigma-Aldrich (St. Louis, MO). YPEG growth medium: 1% (w/v) yeast extract, 2% (w/v) Bacto-peptone, 3% Ethanol, 3% glycerol, 0.4mM Tryptophan, 0.36mM Adenine. qHTS Assay Protocol: 1.#Dispense 2.5 ul yeast growth medium per 1536 well plate. 2.#Transfer 23 nl per well of compound to plate. 3.#Dispense 2.5 ul yeast solution at appropriate seeding density per well. 4.#Incubate for 48 hours at 37C. 5.#Dispense 5 ul of CellTiterGlow solution per well. 6.#Incubate at ambient for 10 minutes. 7.#Read using bio-luminescence protocol on Viewlux.
Potency means the concentration at half of the fitted maximal effect.

Compound	growth rescue (activation)	Potency
Cc1cc(C)cc(C(=O)OCC(=O)NCCNC(=O)COC(=O)c2cc(C)cc(C)c2)c1	2.13% (inactive)	–
CN(C)c1cc2c(Nc3ccc4c(cnn4Cc4ccccc4)c3)ncnc2cn1	–	18.4 µM (active)
CCOC(=O)c1c(CNCc2ccccc2F)c2sc(C)cc2n1C	-0.808% (inactive)	–
COc1cc2ccccc2cc1C(=O)Nc1ccccc1C	1.86% (inactive)	–
Cc1ccc(C2C=C(c3ccc(Cl)cc3)Nc3nc(NC(=O)CCC(=O)O)nn32)cc1 (configuration not stated)	-2.35% (inactive)	–
CCCC[C@]12Cc3cc(OC)c(OC)cc3C(O1)C1=C(CC3(CCCCC3)OC1=O)O2	-0.167% [at 9.22 µM] (inactive)	–
Cc1csc(=NC(=O)c2ccccc2)n1CCO	-5.75% (inactive)	–
Cc1ccc(C(=O)OC(C)CN2CCOCC2)cc1 (configuration not stated)	–	22.4 µM (active)
COc1ccc(C(=O)N2CC3(C)CC2CC(C)(C)C3)cc1OC (configuration not stated)	2.86% (inactive)	–
CC1CCCCC1NC(=O)CO/N=C/c1ccc(OC(F)F)cc1 (configuration not stated)	-0.219% (inactive)	–
CN(C)C(=O)c1ccc2c(c1)C1C3CCC(C3)C1C(c1ccccc1)N2 (configuration not stated)	–	12.6 µM (active)
COc1cc(OC)cc(-c2c(-c3cccs3)c3cc(-c4ccc(OC)nc4)ccc3n2C)c1	-3.31% (inactive)	–
CCn1cc(/C=C(\NC(=O)c2ccc(C)cc2)C(=O)NCCN2CCOCC2)c2ccccc21	2.95% (inactive)	–
COc1ccc(CCNC(=O)CN2C(=O)CCSc3ccccc32)c(OC)c1	-10.5% (inactive)	–
O=C(Nc1nnc(-c2ccccc2)o1)c1cc(-c2cccs2)nc2ccccc12	–	12.6 µM (active)
O=C(Cc1ccccc1)Nc1c(C(=O)N2CCCCCC2)cnn1-c1ccccc1	-1.61% (inactive)	–
COc1ccccc1-n1c(-c2ccc(C)cc2)cn2c3c(=O)n(C)c(=O)n(C)c3nc12	4.07% (inactive)	–
O=C(NCC(c1ccco1)S(=O)(=O)c1cccs1)c1ccc(F)cc1 (configuration not stated)	-1.33% (inactive)	–
O=C(CNC(=O)c1ccc(F)cc1)c1ccccc1	-3.34% (inactive)	–
COc1ccc(-n2c(SCC(=O)Nc3ccc(Cl)c(C)c3)nc3n[nH]c(C)c3c2=N)cc1	1.03% (inactive)	–
CCC(C)C(NC(=O)C1CCC(=O)N1C(=O)OCc1ccccc1)C(=O)NC(C(=O)N1CCCC1C(N)=O)C(C)CC (configuration not stated)	2.2% (inactive)	–
CN(c1ccccn1)c1ncnc2[nH]ncc12	-1.86% (inactive)	–
Cc1ccc2nnn(Cc3cccc(C(C)(C)C)c3O)c2c1	–	12.6 µM (active)
C=C(C)C1CC=C(C)/C(=N\NC(=O)CNc2ccccc2OC)C1 (configuration not stated)	24.6% (inactive)	–
CCCN1CCN(C(=O)Cn2ncc3ccccc32)CC1	-6.24% (inactive)	–
O=C(NCc1cccnc1)Nc1cccc(NC(=O)NCc2cccnc2)c1F	-4.47% (inactive)	–

Compound	growth rescue (activation)	Potency
O=C(COC(=O)c1ccccc1Cl)NC1CCCCCCC1	13.9% (inactive)	–
COc1cc(OC)c(C(=O)Nc2ccccc2-c2ccccc2)cc1OC	–	15.8 µM (active)
O=C(Nc1cccc(-c2nc3ccccc3o2)c1)c1cccc(Br)c1	1.19% (inactive)	–
COc1ccccc1-n1cnc2cc(C(=O)NCC3CCCO3)ccc21 (configuration not stated)	0.667% (inactive)	–
Cc1c(S(=O)(=O)N2CC(C)CC(C)C2)c(=O)n(C)c(=O)n1C (configuration not stated)	2.71% (inactive)	–
OCCn1c(-c2ccccc2)csc1=Nc1ccccc1	–	11.2 µM (active)
Oc1cc2c(cc1O)CN(C(=S)NCCc1ccc(Cl)cc1)CCC2	–	inactive and 18.4 µM (active)
COc1cc2c(cc1OC)/C(=C/C(=O)c1ccc(NC(C)=O)cc1)NCC2	4.41% (inactive)	–
O=C1CSC(=O)N1CCOCCN1C(=O)CSC1=O	-3.76% (inactive)	–
O=C(CCCCCN1C(=O)c2cccc3cccc(c23)C1=O)NCc1ccco1	-12.7% (inactive)	–
COc1ccc(OCCNS(=O)(=O)Cc2ccccc2)cc1	-4.23% (inactive)	–
Cn1cccc1C1(C(F)(F)F)NCCNC1=O (configuration not stated)	-7.26% (inactive)	–
CCc1nc2sc(C(=O)O)c(N)c2c2c1CCCC2	2.87% (inactive)	–
Cc1cc(-c2nnc(CCC(=O)NC(c3ccccc3)c3ccccc3)o2)no1	2.21% (inactive)	–
Cc1ccc(O)c(CNc2nc3ccccc3[nH]2)c1	-0.0891% (inactive)	–
COc1cc(OC)cc(-c2c(-c3ccc(F)cc3)c3cc(-c4ccc5cc[nH]c5c4)ccc3n2C)c1	0.6% (inactive)	–
O=C(Nc1ncc2c(n1)CC(c1ccco1)CC2=O)c1ccc(Cl)cc1 (configuration not stated)	6.99% (inactive)	–
CCCC1=Nc2cc(C(=O)NCCN3CCCC3)ccc2Sc2ccccc21	-5.25% (inactive)	–
CCC(=O)Nc1ccc(-c2ccc(N3CCCCC3)nn2)cc1	–	17.8 µM (active)
CCC(C)(C)n1nnnc1C(c1ccc(OC)c(OC)c1)N1CCN(C(=O)c2ccco2)CC1 (configuration not stated)	0.355% (inactive)	–
COc1ccc(CNC(=O)CNC(=O)c2sc3ccccc3c2Cl)cc1OC	-3.78% (inactive)	–
CC(=O)OCCOCn1cnn2c(=O)c(Br)c(C)nc12	-1.24% (inactive)	–
Cc1ccc(NC(=O)CSc2sc3c(O)cc(=O)[nH]c3c2C#N)cc1C	-6.97% (inactive)	–
CCOC(=O)C1=C(c2ccccc2)NC(=O)NC1c1cc(OC)c(OC)cc1OC (configuration not stated)	5.15% (inactive)	–
Cc1ccc2c(N)c(C(=O)c3ccccc3)sc2n1	23.8% (inactive)	–
Cc1ccc(SCCC(=O)OCC(=O)Nc2ncc(Cl)cc2Cl)cc1	-1.73% (inactive)	–
